High-throughput results (PubChem BioAssay)
A selection: hits, their analogues and other compounds. The true share with any hit is near 0.9%.
B2AR arrestin – recruits beta-arrestin to the human beta2-adrenergic receptor. hit rate 0.02% among 330,000. P07550. beta-arrestin recruitment to beta2AR, cell-based reporter. Potency, µM (doses to about 46.1 µM), for inactives: at the highest dose activation, usual class: activators. AID 492947;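 also: potency is read from the fitted curve at half-maximal effect; 0% = DMSO controls and full agonism = EC100 isoproterenol or metaproterenol; nearly all actives have a fitted effect of over 65% in size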
CtBP-E1A inh – CtBP/E1A binding inhibition; activity change, % (concentration not given with the values); hit rate 0.49% among 340,000; AID 651724; AlphaScreen GST-E1A/His-CtBP binding, 1536-well; stronger effect = lower value; in the data active = activity change below about -65%; inconclusive = mostly about -30% to -63%
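Protein mix (5X: 125 nM each GST-E1A, His-CtBP) was incubated with pinned compound 2 h at 37 deg C in dark, in 50 mM Tris pH 8.0 buffer with 300 mM NaCl. Glutathione donor and nickel acceptor beads followed; AlphaScreen signal read after 1 h.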
Eya2 inh – blocks the phosphatase activity of human Eya2 | O00167 | recombinant Eya2, OMFP fluorescence dephosphorylation (OMFP is methylfluorescein phosphate) | Potency, µM (top dose mostly 76.9 µM), without a hit: at the highest dose activity, negative = inhibition, most hits filed as inhibitors | hit rate 0.006% among 330,000; also: potency is read from the fitted curve at half-maximal effect
Target sequence (O00167 whole entry, looked up): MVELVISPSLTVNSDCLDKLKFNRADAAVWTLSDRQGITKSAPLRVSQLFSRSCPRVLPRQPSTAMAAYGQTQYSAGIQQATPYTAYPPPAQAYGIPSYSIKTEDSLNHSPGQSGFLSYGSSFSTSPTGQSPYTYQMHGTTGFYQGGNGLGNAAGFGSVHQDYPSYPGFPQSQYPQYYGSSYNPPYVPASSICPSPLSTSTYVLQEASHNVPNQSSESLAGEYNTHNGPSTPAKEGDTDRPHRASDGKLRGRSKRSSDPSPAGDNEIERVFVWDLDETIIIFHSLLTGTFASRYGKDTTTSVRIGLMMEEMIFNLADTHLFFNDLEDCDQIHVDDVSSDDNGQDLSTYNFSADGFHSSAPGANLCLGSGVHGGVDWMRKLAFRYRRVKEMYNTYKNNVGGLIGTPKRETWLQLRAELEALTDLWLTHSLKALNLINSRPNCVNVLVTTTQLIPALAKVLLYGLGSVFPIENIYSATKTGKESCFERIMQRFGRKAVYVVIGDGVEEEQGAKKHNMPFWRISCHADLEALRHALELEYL
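Eya2 (0.2 uM) preincubated 10 min at ambient with compound, then OMFP substrate added at 50 uM; 10 min reaction in 50 mM HEPES pH 7.5, 50 mM NaCl, 5 uM MgCl2, 0.05% BSA, 1 mM DTT. Fluorescence read at Ex 485/Em 525 nm.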
L3MBTL1 block – inhibitors of human L3MBTL1. AlphaScreen L3MBTL1–H3K9me1 peptide binding. Potency, µM (top dose mostly 57.1 µM), for the others: at the top dose activity, negative = inhibition, usual class: inhibitors. hit rate 0.66% among 230,000. AID 485360; also: potency is read from the fitted curve at half-maximal effect; nearly all actives have a fitted effect of over 60% in size
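First, the protein-peptide complex forms for 30 min at room temperature (L3MBTL1 50 nM, biotinylated H3K9me1 peptide 75 nM). Next, compounds are pin-transferred and incubated 30 min. Finally, AlphaScreen beads are added and read after 30 min.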
Six1-Eya2 inh – blocks human Six1 binding to Eya2. activity change, % (test concentration not listed). hit rate 0.56% among 360,000. AID 651725. AlphaScreen GST-Six1/His-Eya2 binding, biochemical; stronger effect = lower value; in the data active = activity change below about -65%; inconclusive = mostly about -30% to -63%
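Compounds are tested against tagged Six1 and Eya2 proteins bridged by glutathione donor and nickel acceptor beads; after a one-hour incubation at 37 °C without light, AlphaScreen emission is recorded.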
Numbers without * were called inactive; ? = inconclusive; . = no result given. Unless noted, calls follow the shape of the dose curve; as a rule, active = well fitted curve in the direction sought with a large enough effect; inconclusive = small, poorly fitted or top-dose-only effect, or another doubt; inactive = no such curve, though single readings can be large; an effect the other way counts as inactive or inconclusive. Unless noted, % is scaled to controls: 0 for no effect and ±100 for the full control effect.

SMILES	B2AR arrestin	CtBP-E1A inh	Eya2 inh	L3MBTL1 block	Six1-Eya2 inh
O=C(Nc1ccc2nc3n(c(=O)c2c1)CCCC3)c1cncc(Br)c1	.	-65*	.	.	?
O=C1c2ccccc2C(=O)C12OC2c1cccc2ccccc12 (stereo unspecified)	-1%	-25	-2%	14µM*	40
COc1ccc(C(=O)NCC(O)COc2ccc(C(C)(C)C)cc2)cc1[N+](=O)[O-] (stereo unspecified)	1%	.	-10%	-4%	.
COc1ccc(CNc2nc(=S)[nH]c3cc(OC)c(OC)cc23)cc1	0%	.	2%	.	-82*
COc1cc(Cl)ccc1OCc1cc(C(=O)N(C)CC2CCCCO2)no1 (stereo unspecified)	-1%	2	-6%	.	0
CCn1c2ccccc2c2cc(NC(=O)COC(=O)c3ccc(NC(=O)CC#N)cc3)ccc21	0%	2	-20%	32µM*	?
Cc1oc2c(C)c3oc(=O)c(CCC(=O)NCCCCCC(=O)O)c(C)c3cc2c1C	-1%	?	9%	.	?
O=C(NCCCNCCCNC(=O)c1ccc(/C=N/O)nc1)c1ccc(/C=N/O)nc1	-1%	.	0%	.	-87*
NS(=O)(=O)c1ccc(N=Nc2ccc(O)c3ncccc23)cc1	0%	.	-14%	.	-97*
CN(C)c1ccc(CNCCC(Cc2ccccc2)c2ccco2)cc1 (stereo unspecified)	0%	?	?	.	-66*
CC(C1SC(=S)NC1=O)C1SC(=S)NC1=O (stereo unspecified)	.	-73*	.	.	-83*
N#CC(C#N)=Cc1ccc(OC(=O)c2ccccn2)cc1	1%	?	-5%	25µM*	-68*
CC(=NNC(=S)N1CC2CCC(CC2)C1)c1ccncn1	.	-96*	.	.	?
O=c1cc(-c2ccccc2)n(S(=O)(=O)c2ccccc2)o1	0%	-3	4%	.	4
CCOC(=O)c1ccccc1NC(=O)CSc1ccc(-c2ccccn2)nn1	0%	-86*	24%	.	-84*
Cc1cc(F)ccc1NC(=O)Cn1c(C)csc1=O	-1%	.	-10%	-4%	1
Cc1coc2c(C)c3oc(=O)c(CC(=O)N[C@@H](CC(C)C)C(=O)O)c(C)c3cc12	-1%	-4	-7%	.	-3
O=C(COC(=O)c1ccc2c(c1)OCCO2)NCCC1=CCCCC1	0%	-1	-6%	12%	-71*
Cc1nc2c(=O)[nH]c(=S)[nH]c2[nH]c1=O	.	-18	.	.	-66*
COc1cc(OC)cc(C(=O)NNC(=O)CCC(=O)c2cccs2)c1	1%	2	-16%	.	1
CCC(C(=O)Nc1ccc(C)cc1)c1ccccc1 (stereo unspecified)	0%	9	0%	5%	-12
Cc1ccnc2c1ccc1c(C)ccnc12	-1%	-92*	?	-86%	-92*
Cc1ccc(C(=O)NC(=S)NNC(=O)c2ccccc2O)cc1	0%	-2	1%	.	-88*
CCCCNC(=S)Nc1ccc2[nH]c(=O)[nH]c2c1	-1%	-67*	3%	-14%	6
CCN(CC)CCCNc1cc2n(c(=O)n1)CCc1cc(OC)c(OC)cc1-2	0%	-69*	16%	-5%	-80*
SMILES	B2AR arrestin	CtBP-E1A inh	Eya2 inh	L3MBTL1 block	Six1-Eya2 inh
CCNC(=S)N1CCN(c2ccccn2)CC1	0%	0	0%	7%	0
CC(=O)Nc1ccc(S(=O)(=O)N2C3CCCC2CC(NC(=O)C2CCCCC2)C3)cc1 (stereo unspecified)	-1%	-3	5%	-12%	-67*
COc1ccc(NC(=O)C2(C)CCN2CCOc2ccc(C)cc2)cc1OC (stereo unspecified)	.	-1	.	.	-3
CC1=NN(C(N)=S)C(=O)C1N=Nc1ccc(F)cc1 (stereo unspecified)	2.5µM*	.	7%	.	-8
CN(C)c1ccc2cc(S(=O)(=O)O)cc(O)c2c1	.	?	.	.	-73*
CCCNC(=O)C1(C)CCN(C(=O)c2ccccc2OC)C1 (stereo unspecified)	.	3	.	.	4
COc1cc(N2CCCC2)c(OC)cc1/C=C(/C#N)c1ccc(Br)cc1	0%	?	-5%	.	?
CN1CCn2cnc(C(=O)NCCCCCNC(=O)OC(C)(C)C)c2C1=O	.	-3	.	.	-3
NC(Cc1cnc[nH]1)c1csc(Nc2ccc(C(F)(F)F)cn2)n1 (stereo unspecified)	.	-92*	.	.	-90*
COc1nnc(-c2ccc(N3CCOCC3)c(NC(=O)C3CCCCC3)c2)c2ccccc12	0%	-2	1%	6%	6
CC(=O)c1ccc(NC(=O)COC(=O)c2ccccc2N=Nc2ccc(N(C)C)cc2)cc1	0%	0	-1%	?	-68*
COC(=O)c1ccc(Cn2c(C)c(C(=O)NCc3cccc([N+](=O)[O-])c3)sc2=O)o1	.	-25	.	.	?
N#CC1=C(N)n2c(s/c(=C\c3ccco3)c2=O)=C(C#N)C1c1ccco1 (stereo unspecified)	0%	?	-5%	25µM*	-71*
COc1cc2c(cc1NCc1ccccn1)oc1ccccc12	-1%	-9	-10%	-12%	-11
O=C(NNC(=O)c1c(O)c2ccccc2[nH]c1=O)c1ccccc1Br	0%	?	10%	.	-75*
O=Nc1c(O)ccc2cc(S(=O)(=O)O)ccc12	.	-3	.	.	-3
COc1cccc(/C=C/C(=O)Nc2ccc3nc4n(c(=O)c3c2)CCCC4)c1OC	1%	-78*	2%	.	?
O=C(CN1CC(=O)Oc2ccccc21)OCC(=O)c1ccc(Br)cc1	.	-87*	.	.	-91*
O=C(Nc1cc(S(=O)(=O)N2CCOCC2)ccc1Cl)c1cc2ccccc2o1	0%	3	-1%	4%	-23
Cc1csc(=O)n1CC(=O)Nc1ccc(C(C)C)cc1	0%	0	6%	-6%	24
OCc1nc2ccccc2n1CCCc1ccccc1	.	4	.	.	-2
CCN(CC)c1ccc(N)cc1	0%	?	12%	?	-20
COc1ccc(Nc2cc3n(c(=O)n2)CCc2cc(OC)c(OC)cc2-3)cc1	1%	?	0%	.	-79*
O=C(N/N=C/c1ccc(O)cc1O)c1ccc(NC(=O)C2CCCCC2)cc1	0%	-90*	-7%	.	-72*
Oc1c(Br)cc(Br)c2cccnc12	.	-78*	.	.	-75*
O=C(Nc1nc2ccccc2n1CCN1CCOCC1)c1cccc([N+](=O)[O-])c1	.	.	4%	.	.
Cc1cccc(CSc2cccc3cccnc23)c1	1%	-92*	6%	?	-90*
